Experimental findings from PubChem BioAssay (NCI) are described below.

This is part of a sample that, as a whole, favours compounds with a hit. Of some 83,000 tested, about 20% had one in any assay.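 Testing used 96-well plates and a 48-hour single-concentration exposure. Example: -40 means 40% of the starting cells died.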 Unmarked numbers belong to inactive results. Active and inactive are the calls of the source. The calls were made as follows: active = growth percent below 10; inactive = the rest.

Holding throughout (assay): NCI-60 one-dose screen, 48 h (100 = growth as untreated, 0 = no growth, -100 = all killed)
For one assay, the system named is SK-MEL-2 melanoma. The following applies: 10 µM unless noted.
In the next assay the test system is EKVX NSCLC. As to conditions: 10 µM unless noted.
The next assay has as its system SN12C renal. As to conditions: 10 µM unless noted.
A further assay has as its system UO-31 renal. The following applies: 10 µM unless noted.
In a further assay the test system is ACHN renal. The following applies: 10 µM unless noted.
The subject of a further assay is CAKI-1 renal. As to conditions: 10 µM.
The next assay has as its system A498 renal. The following applies: 10 µM unless noted.
In the next assay the test system is CCRF-CEM leukemia. As to conditions: 10 µM unless noted.
For another assay, the system named is MOLT-4 leukemia. The following applies: 10 µM unless noted.
The subject of another assay is SR leukemia. As to conditions: 10 µM unless noted.
The subject of the next assay is RPMI-8226 leukemia. The following applies: 10 µM unless noted.
Another assay deals with OVCAR-8 ovarian. As to conditions: 10 µM unless noted.
In another assay the test system is OVCAR-5 ovarian. As to conditions: 10 µM unless noted.
For the next assay, the system named is OVCAR-4 ovarian. As to conditions: 10 µM unless noted.
The test system of the next assay is SK-OV-3 ovarian. As to conditions: 10 µM unless noted.
In another assay the test system is IGROV1 ovarian. The following applies: 10 µM unless noted.
The next assay deals with OVCAR-3 ovarian. As to conditions: 10 µM unless noted.
The next assay has as its system HS 578T breast. As to conditions: 10 µM unless noted.
Another assay deals with NCI/ADR-RES ovarian. As to conditions: 10 µM unless noted.

As for `CCCCOc1nc2ccc(Cl)cc2cc1/C=C/C(=O)/C=C/c1ccc(Cl)cc1`, the growth with SK-MEL-2 melanoma is 101%; with EKVX NSCLC, 83.7%; in the assay on SN12C renal, 92.1%; with UO-31 renal it was 66.9%; in the assay on ACHN renal, 81.5%; in the assay with CAKI-1 renal, 98.1%. The growth is 92.4% in the assay on A498 renal; 76.2% in the assay with CCRF-CEM leukemia; 71.5% with MOLT-4 leukemia; 20.3% with SR leukemia; 0.229% (active) in the assay with RPMI-8226 leukemia; 70.2% in the assay on OVCAR-8 ovarian. Moreover, the growth was 107% with OVCAR-5 ovarian; 91.5% in the assay on OVCAR-4 ovarian; 92.5% in the assay on SK-OV-3 ovarian; 45.8% in the assay on IGROV1 ovarian; 51.1% in the assay with OVCAR-3 ovarian; 76.8% with HS 578T breast. In the assay on NCI/ADR-RES ovarian, the growth is 100%.
With `CN[C@@H](CCCNC(N)=NC/C=C(/C)CCC=C(C)C)C(=O)N(C)[C@@H](CCCNC(N)=NCC=C(C)C)C(=O)N[C@H](C)[C@H](OS(=O)(=O)O)c1ccc(OS(=O)(=O)O)c(COS(=O)(=O)O)c1`, the growth with SK-MEL-2 melanoma is 105%; in the assay on EKVX NSCLC it was 113%; in the assay on SN12C renal it was 101%; with UO-31 renal, 97.6%; with ACHN renal it was 113%; in the assay with CAKI-1 renal, 106%. The growth with A498 renal is 87%; in the assay on CCRF-CEM leukemia, 102%; in the assay with MOLT-4 leukemia it was 96.9%; in the assay with SR leukemia it was 114%; in the assay on RPMI-8226 leukemia, 92.9%; in the assay with OVCAR-8 ovarian, 98.4%. The growth in the assay with OVCAR-5 ovarian was 113%; in the assay with OVCAR-4 ovarian it was 120%; with SK-OV-3 ovarian, 110%; with IGROV1 ovarian, 110%; in the assay with OVCAR-3 ovarian, 107%; in the assay with HS 578T breast, 97.3%. Further, the growth in the assay on NCI/ADR-RES ovarian is 105%.
As to `c1ccc(CNCCN(CCNCc2ccccn2)Cc2ccc3ccccc3c2)nc1`, the growth with SK-MEL-2 melanoma is 9.46% (active); with EKVX NSCLC it was 15.4%; with SN12C renal it was 7.67% (active); in the assay on UO-31 renal, -79.8% (active); in the assay on ACHN renal, -27.9% (active); with CAKI-1 renal, -81.8% (active). Besides, the growth is -17.5% (active) with A498 renal; 6.8% (active) in the assay with CCRF-CEM leukemia; -24.3% (active) in the assay with MOLT-4 leukemia; 2.45% (active) with SR leukemia; 10.6% in the assay with RPMI-8226 leukemia; 11.1% with OVCAR-8 ovarian. Besides, the growth in the assay with OVCAR-5 ovarian is 0.822% (active); in the assay on OVCAR-4 ovarian it was 0.169% (active); in the assay on SK-OV-3 ovarian, -26% (active); with IGROV1 ovarian it was 7.31% (active); in the assay with OVCAR-3 ovarian, 1.32% (active); in the assay with HS 578T breast it was 41.3%. Moreover, the growth with NCI/ADR-RES ovarian was -13% (active).
Take `COc1ccc(-c2nnc(SCC(=O)N3CCN(c4cc5c(cc4F)c(=O)c(C(=O)O)cn5C4CC4)CC3)o2)cc1OC`: the growth is 103% in the assay with SK-MEL-2 melanoma; 102% in the assay with EKVX NSCLC; 97.6% in the assay with SN12C renal; 93.7% with UO-31 renal; 102% in the assay with ACHN renal; 97.1% in the assay on CAKI-1 renal. The growth was 96.7% with A498 renal; 82.6% with CCRF-CEM leukemia; 77.4% in the assay with MOLT-4 leukemia; 90.6% in the assay with SR leukemia; 90.1% in the assay with RPMI-8226 leukemia; 96.9% with OVCAR-8 ovarian. The growth in the assay with OVCAR-5 ovarian is 96.2%; with OVCAR-4 ovarian, 103%; in the assay with SK-OV-3 ovarian, 84.2%; in the assay on IGROV1 ovarian, 97.1%; in the assay with OVCAR-3 ovarian, 111%; in the assay on HS 578T breast, 101%. The growth in the assay on NCI/ADR-RES ovarian was 98.1%.
With `Cc1ccc2nc(-c3ccc(-n4on4-c4ccc(/C=C/c5ccc(-n6on6-c6ccc(-c7nc8ccc(C)cc8s7)cc6)cc5S(=O)(=O)O)c(S(=O)(=O)O)c4)cc3)sc2c1`, the growth in the assay on SK-MEL-2 melanoma is 112%; in the assay with EKVX NSCLC it was 112%; in the assay on SN12C renal it was 105%; in the assay with UO-31 renal, 90.4%; in the assay on ACHN renal, 105%; in the assay with CAKI-1 renal it was 106%. Moreover, the growth is 112% with A498 renal; 100% in the assay on CCRF-CEM leukemia; 93.9% in the assay on MOLT-4 leukemia; 113% in the assay with SR leukemia; 102% with RPMI-8226 leukemia; 116% in the assay on OVCAR-8 ovarian. The growth in the assay on OVCAR-5 ovarian is 105%; in the assay with OVCAR-4 ovarian it was 118%; with SK-OV-3 ovarian it was 113%; in the assay on IGROV1 ovarian it was 101%; with OVCAR-3 ovarian, 107%; with HS 578T breast, 116%. In the assay on NCI/ADR-RES ovarian, the growth is 109%.
Consider `COc1cc(-c2nc(SCC(=O)Nc3ccc(C(C)=O)cc3)[nH]c(=O)c2C#N)cc(OC)c1OC`, for which the growth in the assay on SK-MEL-2 melanoma is 35.9%; in the assay with EKVX NSCLC it was 33.8%; in the assay on SN12C renal, 29.5%; with UO-31 renal it was 49.3%; with ACHN renal it was 41.6%; with CAKI-1 renal, 61.5%. For the same molecule, the growth in the assay with A498 renal was 18.5%; with CCRF-CEM leukemia, -11.9% (active); in the assay on MOLT-4 leukemia, 3.84% (active); in the assay with SR leukemia, 7.62% (active); in the assay with RPMI-8226 leukemia, 7.47% (active); in the assay on OVCAR-8 ovarian, 23.2%. Besides, the growth with OVCAR-5 ovarian is 51.9%; in the assay on OVCAR-4 ovarian, 61.5%; in the assay on SK-OV-3 ovarian, 34.6%; in the assay with IGROV1 ovarian it was 38.4%; with OVCAR-3 ovarian, 0.381% (active); in the assay with HS 578T breast, 10.6%. Also, in the assay on NCI/ADR-RES ovarian, the growth is 75.7%.
Regarding `C[C@]12O[C@H]1[C@H](O)c1c(cc(O)c3c1C(=O)c1cccc(O)c1-3)C2=O`, the growth in the assay with SK-MEL-2 melanoma is 99.3%; in the assay on EKVX NSCLC, 97.8%; in the assay on SN12C renal it was 88.8%; with UO-31 renal, 91.1%; in the assay with ACHN renal, 99.3%; in the assay on CAKI-1 renal, 99.9%. The growth in the assay on A498 renal was 86.4%; in the assay on CCRF-CEM leukemia, 92%; in the assay on MOLT-4 leukemia, 86.6%; in the assay on SR leukemia it was 93.6%; in the assay on RPMI-8226 leukemia, 93.6%; with OVCAR-8 ovarian it was 98.1%. In addition, the growth in the assay on OVCAR-5 ovarian was 106%; in the assay on OVCAR-4 ovarian it was 92.4%; with SK-OV-3 ovarian, 97.9%; with IGROV1 ovarian, 102%; in the assay with OVCAR-3 ovarian, 106%; with HS 578T breast, 93.9%. Moreover, the growth with NCI/ADR-RES ovarian was 107%.
Take `O=C1COc2ccccc2C(=O)N1CCCCN1CCCCC1`: the growth with SK-MEL-2 melanoma was 95.4%; in the assay on EKVX NSCLC, 98.5%; in the assay with SN12C renal, 99.2%; in the assay with UO-31 renal it was 91.7%; with ACHN renal it was 99.2%; with CAKI-1 renal, 103%. The growth is 114% in the assay on A498 renal; 69.4% in the assay with CCRF-CEM leukemia; 83.2% with MOLT-4 leukemia; 90.1% in the assay with SR leukemia; 70.9% with RPMI-8226 leukemia; 94.2% with OVCAR-8 ovarian. The growth in the assay on OVCAR-5 ovarian is 95.9%; in the assay with OVCAR-4 ovarian, 95%; with SK-OV-3 ovarian, 80.4%; in the assay on IGROV1 ovarian, 92%; with OVCAR-3 ovarian, 110%; in the assay on HS 578T breast, 102%. The growth with NCI/ADR-RES ovarian was 98.8%.
